The values below come from PubChem BioAssay (NCATS).

Results filed as inconclusive are left out. Active and inactive are the calls of the source. Unless noted, the call rests on the fitted dose curve; in most records, active means well fitted curve in the direction sought with a large enough effect; inconclusive means small, poorly fitted or top-dose-only effect, or another doubt; inactive means no such curve, though single readings can be large; an effect the other way counts as inactive or inconclusive.

Assay [1] has as its target Nuclear receptor subfamily 1 group I member 3 (Homo sapiens) (UniProt Q14994). Briefly: Primary qHTS for antagonist of constitutive androstane receptor (CAR) against the NCATS DSHEA and TCM libraries (AID 1794836).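 Further: HepG2 cells stably expressing hCAR with CYP2B6 luciferase reporter stimulated by CITCO.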 The procedure, abridged:
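Antagonist mode: CAR reporter luminescence (ONE-Glo) in HepG2-CYP2B6-hCAR cells stimulated with 48 uM CITCO (final) over 24 h at 37 C, compounds titrated; viability read first by CellTiter-Fluor fluorescence.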
(In general: qHTS replaces the single test concentration by a dilution series.)

Assay [2] can be described thus: KB-8-5-11 P-gp reporter qHTS against the NCATS DSHEA and TCM libraries (AID 1919977). Further: 0% is about no effect. The procedure, abridged:
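KB-8-5-11, 500 cells/well, DMEM/10% FBS without colchicine; 4 h attach; cpd titrations, 72 h, 37C/5% CO2; CellTiter-Glo, 30 min RT, luminescence.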

For a further assay, the system named is CRL-7250. Briefly: qHTS assay to identify novel small-molecules to repurpose for Merkel cell carcinoma treatment (AID 1296009). Further: nearly all actives have a fitted effect of over 60% in size. The following applies: MCC and control cell lines, CellTiter-Glo viability, 72 h; series mostly up to 92 µM. The method in brief: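 Cell viability measured by CellTiter-Glo following 72 hr compound treatment at 37 degree celsius, with NPC and MIPE libraries tested in 8- and 11-point concentration series.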

Assay [3] can be described thus: Cytotoxicity counterscreen for inhibitors of SARS-CoV-2 cell entry (AID 1645845; calls by dose curve; further: nearly all actives have a fitted effect of over 50% in size). The procedure, abridged: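 ATP-content luminescence (ATPLite 1step, 15 min RT) read after 48 h compound exposure of Expi293F cells stably expressing human ACE2; normalized to cells-only wells and media-only wells.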
Assay [4] can be described thus: Primary qHTS to identify inhibitors of SARS-CoV-2 cell entry (AID 1645846; calls by dose curve; further: nearly all actives have a fitted effect of over 45% in size). The conditions noted are these: activity change, negative = inhibition: at 57.1 µM (top of the series) unless noted. The procedure, abridged: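 Inhibition of spike-mediated entry was scored in human ACE2-transfected Expi293F cells. Particles were MLV-pseudotyped with Wuhan-Hu-1 S carrying a 19-aa C-terminal deletion; signal was luciferase after two days, scaled between spike PP and fusion-protein-free PP.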

Assay [5] has as its target Alpha-galactosidase (Coffea arabica) (UniProt Q42656). Briefly: Counterscreen for Glucocerebrosidase Inhibitors: qHTS Assay for Coffee Bean alpha-Galactosidase at pH 5.9 (AID 998).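 Further: plate controls were uninhibited enzyme for no effect and no-enzyme basal signal for full effect.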 The method in brief:
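Fluorogenic 4-MU substrate hydrolysis, 80 uM substrate and 2 nM coffee bean alpha-galactosidase, pH 5.9 citrate buffer, 20 min at room temperature, then NaOH/glycine stop. Titration 0.7 nM–77 uM, normalized to no-enzyme and enzyme controls, AC50 via Hill equation.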

Assay [6] can be described thus: Validation screen for inhibitors of Lassa infection (AID 463096; calls by dose curve; further: on the % scale 0 is the no-effect control and ±100 the full control effect).
The nature of assay [7]: Inducers of the Endoplasmic Reticulum Stress Response (ERSR) in human glioma: Validation (AID 504836). Further: 0% is about no effect. The procedure, abridged: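 ERSR induction read as luciferase luminescence (Bright-Glo, 10 min at room temperature) in stably transfected human U87-MG glioma cells exposed to compounds for 16 h, using GRP78 as sensor.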
Assay [8] deals with Zika virus NS2B-NS3 protease (unlinked complex). Briefly: Primary screen GU Rhodamine qHTS for Zika virus inhibitors: Unlinked NS2B-NS3 protease assay (AID 1347159). Further: on the % scale 0 is the no-effect control and ±100 the full control effect; nearly all actives have a fitted effect of over 60% in size. The procedure, abridged: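 Unlinked NS2B/NS3, 25 nM; Rhod110 peptide, 1.5 microM; compounds, up to 114 microM. Reaction run 15 min at RT in 10 mM Tris-HCl pH 8.0, 0.01% Tween 20; kinetic fluorescence change fitted with a 4-parameter Hill model.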

The subject of assay [9] is Zika virus NS2B-NS3 protease (linked construct). Briefly: Primary screen NINDS Rhodamine qHTS for Zika virus inhibitors (AID 1347160). Further: on the % scale 0 is the no-effect control and ±100 the full control effect; nearly all actives have a fitted effect of over 55% in size. The procedure, abridged:
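Single-chain NS2B-NS3 protease, 25 nM, pH 8.0; compounds preincubated 15 min. Activity: Rhodamine110 release from 1.5 microM substrate over 15 min, room temperature, data fitted to 4-parameter Hill.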

For assay [10], the target named is Calcium and integrin-binding protein 1 (Homo sapiens) (UniProt Q99828). Briefly: Primary qHTS for Identification of Calcium Integrin Binding Protein 1 (CIB1) Competitor (AID 1508620).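 Further: GST tagged CIB1 binding a fluorescein labelled alphaIIb integrin peptide tracer; top concentration of the series differs between compounds; on the % scale 0 is the no-effect control and ±100 the full control effect.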 The method in brief: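 CIB1-GST (1 uM final) and compound incubated 15 min at room temperature before adding FITC-alphaIIb peptide tracer (100 nM final). Competition for binding read by fluorescence polarization (ex 480, em 540) after another 15 min at room temperature.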
Chain of Calcium and integrin-binding protein 1 (Homo sapiens) (Q99828 whole entry, looked up): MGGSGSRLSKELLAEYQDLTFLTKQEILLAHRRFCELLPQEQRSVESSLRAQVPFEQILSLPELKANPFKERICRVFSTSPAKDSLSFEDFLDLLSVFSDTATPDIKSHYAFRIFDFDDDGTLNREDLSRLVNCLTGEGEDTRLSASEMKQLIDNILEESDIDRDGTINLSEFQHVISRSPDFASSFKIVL

Assay [11] can be described thus: Primary qHTS for inhibitors of nuclear receptor binding SET domain protein 2 (NSD2) in an isogenic RCH-ACV NSD2 p.E1099K mutant (9B) (AID 1645876). Further: potency means the concentration at half of the fitted maximal effect; nearly all actives have a fitted effect of over 70% in size.
Assay [12] is described as follows: Primary qHTS for inhibitors of nuclear receptor binding SET domain protein 2 (NSD2) in an RCH-ACV wild type WT cells (2C) (AID 1645877). Further: potency means the concentration at half of the fitted maximal effect; nearly all actives have a fitted effect of over 70% in size.
The target in assay [13] is Glutathione peroxidase 1 (Homo sapiens) (UniProt P07203). Briefly: Primary qHTS Assay for Inhibitors of Recombinant Selenoprotein Glutathione Peroxidase 1 (GPX1) (AID 1845191). Further: nearly all actives have a fitted effect of over 65% in size. The procedure, abridged: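 NADPH consumption tracked by fluorescence at 340/450 nm between t=0 and t=15 min, room temperature. Final mix: 10 nM GPX1, 100 nM glutathione reductase, 1 mM GSH, 0.5 mM NADPH, 0.5 mM cumene hydroperoxide, 0.01% BSA; 30 min compound–enzyme preincubation.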
Chain of Glutathione peroxidase 1 (Homo sapiens) (P07203 whole entry, looked up): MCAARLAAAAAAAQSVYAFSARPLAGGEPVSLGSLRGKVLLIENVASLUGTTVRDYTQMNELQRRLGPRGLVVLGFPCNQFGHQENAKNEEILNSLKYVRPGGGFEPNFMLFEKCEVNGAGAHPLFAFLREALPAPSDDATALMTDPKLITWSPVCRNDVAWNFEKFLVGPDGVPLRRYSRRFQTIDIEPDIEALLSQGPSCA

Assay [14] addresses Phospholipid hydroperoxide glutathione peroxidase GPX4 (Homo sapiens) (UniProt P36969). Briefly: Primary qHTS Assay for Inhibitors of Recombinant Selenoprotein Glutathione Peroxidase 4 (GPX4) (AID 1845192). Further: on the % scale 0 is the no-effect control and ±100 the full control effect; nearly all actives have a fitted effect of over 65% in size. The method in brief: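 NADPH consumption followed by fluorescence at 340/450 nm, t=0 and after 15 min at room temperature. Reaction started with cumene hydroperoxide (0.5 mM final) after 30 min compound–GPX4 preincubation; final 200 nM GPX4, 100 nM GR, 1 mM GSH, 0.5 mM NADPH.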

Assay [15] addresses Luciferin 4-monooxygenase (Photinus pyralis) (UniProt P08659). Briefly: Primary firefly luciferase (FLuc) qHTS assay for identification of artifact compounds. (AID 1845220). Further: nearly all actives have a fitted effect of over 60% in size. The conditions noted are these: outcome: dose series up to 54.1 µM unless noted. The method in brief: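 Cell-free, 1536-well qHTS. Buffer pH 7.6 with 0.01% Tween-20 and 0.05% BSA; 10 uM D-luciferin, 10 uM ATP; 10 nM P. pyralis luciferase; luminescence after 5 min.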

Assay [16] can be described thus: Primary fluorescence-based thiol-reactive (MSTI) qHTS assay for identification of artifact compounds. (AID 1845221).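 Further: thiol-reactive compounds lower the probe fluorescence signal; nearly all actives have a fitted effect of over 65% in size.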 The method in brief: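 In PBS pH 7.4 with 2% DMSO, each compound met 4 uM MSTI for one hour at ambient temperature, shielded from light, before fluorescence detection.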
Assay [17] has as its system Nanoluciferase (engineered Oplophorus gracilirostris luciferase). Briefly: Primary Nanoluciferase (NLuc) qHTS assay for identification of artifact compounds. (AID 1845222).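 Further: 0% = DMSO and -100% = no enzyme.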 The procedure, abridged: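 Compounds are pinned into diluted (1:55) conditioned medium of NLuc-expressing S16 cells and held 15 min at room temperature protected from light. Nano-Glo substrate follows, and luminescence is read 5 min later.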

For a further assay, the system named is HeLa. Briefly: Primary qHTS to identify gynecologic anti-cancer compounds using libraries of approved drugs and bioactive compounds (AID 1345084). Further: on the % scale 0 is the no-effect control and ±100 the full control effect; nearly all actives have a fitted effect of over 55% in size. The conditions noted are these: Gynecologic cancer cell panel viability, ATPlite luminescence, 48 h; series mostly up to 57.5 µM. The procedure, abridged:
(§1)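 Five-concentration response, 48 h; readout is ATP-driven luciferase luminescence.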

The next assay deals with JEG-3. The assay is described as above. The conditions noted are these: Gynecologic cancer cell panel viability, ATPlite luminescence, 48 h; series mostly up to 57.5 µM. The method in brief:
as §1
On the technique in general: ATP-based viability assays read luminescence as a measure of living cells.

Chain of Nuclear receptor subfamily 1 group I member 3 (Homo sapiens) (Q14994 whole entry, looked up): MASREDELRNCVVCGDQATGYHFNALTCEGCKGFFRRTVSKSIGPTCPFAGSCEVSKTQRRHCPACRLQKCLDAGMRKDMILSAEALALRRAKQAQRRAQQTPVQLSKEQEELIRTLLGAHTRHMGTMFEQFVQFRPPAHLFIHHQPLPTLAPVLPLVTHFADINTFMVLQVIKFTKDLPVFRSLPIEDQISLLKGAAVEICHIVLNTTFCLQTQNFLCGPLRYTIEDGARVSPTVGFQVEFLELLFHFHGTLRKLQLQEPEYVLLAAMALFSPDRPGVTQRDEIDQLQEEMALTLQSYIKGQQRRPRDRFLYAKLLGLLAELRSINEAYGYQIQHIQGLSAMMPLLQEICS
Chain of Alpha-galactosidase (Coffea arabica) (Q42656 whole entry, looked up): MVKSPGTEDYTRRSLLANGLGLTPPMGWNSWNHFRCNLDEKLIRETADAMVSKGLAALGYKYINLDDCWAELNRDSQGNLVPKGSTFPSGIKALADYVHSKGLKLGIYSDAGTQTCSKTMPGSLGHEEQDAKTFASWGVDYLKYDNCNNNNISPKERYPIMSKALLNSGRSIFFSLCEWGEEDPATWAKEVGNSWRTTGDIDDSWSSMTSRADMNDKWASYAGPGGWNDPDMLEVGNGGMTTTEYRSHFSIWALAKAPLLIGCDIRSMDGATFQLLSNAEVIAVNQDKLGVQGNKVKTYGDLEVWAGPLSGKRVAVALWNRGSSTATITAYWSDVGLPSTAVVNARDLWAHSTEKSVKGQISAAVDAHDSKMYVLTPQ
Chain of Phospholipid hydroperoxide glutathione peroxidase GPX4 (Homo sapiens) (P36969 whole entry, looked up): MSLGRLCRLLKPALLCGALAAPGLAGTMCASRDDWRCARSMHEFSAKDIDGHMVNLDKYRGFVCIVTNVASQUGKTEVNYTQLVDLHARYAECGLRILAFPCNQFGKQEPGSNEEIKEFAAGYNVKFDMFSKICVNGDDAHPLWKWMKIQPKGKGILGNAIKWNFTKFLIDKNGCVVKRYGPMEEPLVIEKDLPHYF

With `CC(=O)O[C@@H]1C[C@@H](C)[C@](O)(CCC2=CC(=O)OC2)[C@@]2(C)CCCC(C)(C)C12` (stereo partly specified), the Potency result (in assay [1]; in the assay with CRL-7250) was “inactive” each time. In addition, the compound was classed as inactive in assay [2].

In the case of `Cc1c(-c2ccnn2C)cc(C(=O)NCc2ccc(S(C)(=O)=O)cn2)c(=O)n1-c1cccc(C(F)(F)F)c1`, the Potency result (in assay [3]; in assay [4]; with CRL-7250) was “inactive” in each case.

For the compound `CCNC(=O)CCC/C=C\C[C@@H]1[C@@H](/C=C/C(O)CCc2ccccc2)[C@@H](O)C[C@@H]1O` (stereo partly specified), the Potency result (in assay [3]; in the assay with CRL-7250) was “inactive” in each case. Further, in [4], the activity change, negative = inhibition is -23.1%.

In the case of `N#Cc1ccc(COC[C@H]2O[C@@H](n3c(NCc4ccc(Cl)c(Cl)c4)nc4c(N)ncnc43)[C@H](O)[C@@H]2O)cc1`, the Potency result (in assay [3]; in the assay on CRL-7250) was “inactive” in each case.

Regarding `CCNCc1nc2c(N)nc3ccccc3c2n1CC(C)(C)O`, the Potency result (in [3]; with CRL-7250) was “inactive” each time. Besides, the activity change, negative = inhibition in [4] is -33.4%.

`CCCOc1ccn2c(C(C)=O)cc(-c3ccccc3S(C)(=O)=O)c2c1`: the Potency result (in assay [3]; in [4]; in the assay on CRL-7250) was “inactive” throughout.

`CC(C)N(C[C@H]1O[C@@H](n2cnc3c(N)ncnc32)[C@H](O)[C@@H]1O)C1CC(CCc2nc3ccc(C(C)(C)C)cc3[nH]2)C1` (stereo partly specified): the Potency result (in [3]; in assay [4]; in the assay with CRL-7250) was “inactive” in each case.

Regarding `O=C(CCc1ccc(O)cc1)c1c(O)cc(O)cc1O`, the call in assay [5] and in assay [7] was inactive. Further, the Potency entry (in assay [6]; in assay [3]; with CRL-7250) was “inactive” each time. Further, in assay [4], the activity change, negative = inhibition is -19.9%.

`COCCOc1ccc(N2CCN(CCn3ncc4c3nc(N)n3nc(-c5ccco5)nc43)CC2)cc1`: the Potency entry (in assay [3]; in the assay with CRL-7250) was “inactive” each time. Also, the activity change, negative = inhibition in [4] was -15.3%.

As for `CC1=CC2/C=C(\C)CCC(O)C(O)C(O)CC(=O)C23C(=O)NC(CC(C)C)C3C1C` (stereo unspecified), the Potency result in assay [8], in [9], in assay [10], in [13], in assay [14] and in [16] was “inactive” in each case. Besides, the Potency entry (in assay [17]; with HeLa; in the assay on JEG-3) was “inactive” in each case. The values for the Potency in assay [11] and in assay [12] were 4.47 µM (active) and 3.17 µM (active), respectively. In addition, the outcome in [15] was “inactive [at 25.7 µM]”.
